The whole screen tested about 5,500 compounds, of which about 2,000 (36%) were called active. About 18% were inconclusive and are not listed. The list shows a part of the results. Unmarked numbers belong to inactive results. Rule as the data show it: active = normalized growth mostly below about 0.91 (no sharp cut-off); inconclusive = no clear call, values can overlap the other calls; inactive = mostly above about 0.92.
Assay: chemical genetic growth profiling, strain panel (AID 1159580);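 also: tested at 20 µM; growth read once vehicle control cultures reached saturation at 30 °C; 1 = growth at the plate median or of vehicle wells; lower values mean less growth of the strain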
Settings: growth OD
[1] = S. cerevisiae deletion strains, locus YGR078C, strain PAC10, stronger effect = lower value
[2] = S. cerevisiae deletion strains, locus YGR229C, strain SMI1, stronger effect = lower value
[3] = S. cerevisiae deletion strains, locus YJR075W, strain HOC1, stronger effect = lower value
[4] = S. cerevisiae deletion strains, locus YNL322C, strain KRE1, stronger effect = lower value
[5] = S. cerevisiae deletion strains, locus YPL241C, strain CIN2, stronger effect = lower value

CC(=O)OC1CN2CCC1CC2 (stereo not drawn)
normalized growth (S. cerevisiae deletion strains, locus YAL013W, strain DEP1, stronger effect = lower value): 0.997 | normalized growth (S. cerevisiae deletion strains, locus YBR021W, strain FUR4, stronger effect = lower value): 1.01 | normalized growth (S. cerevisiae deletion strains, locus YBR229C, strain ROT2, stronger effect = lower value): 0.973 | normalized growth (S. cerevisiae deletion strains, locus YCL029C, strain bik1, stronger effect = lower value): 0.983 | normalized growth (S. cerevisiae deletion strains, locus YDL035C, strain GPR1, stronger effect = lower value): 1.02 | normalized growth (S. cerevisiae deletion strains, locus YDL074C, strain BRE1, stronger effect = lower value): 1.03 | normalized growth (S. cerevisiae deletion strains, locus YDL101C, strain DUN1, stronger effect = lower value): 0.989 | normalized growth (S. cerevisiae deletion strains, locus YDL134C, strain PPH21, stronger effect = lower value): 0.988 | normalized growth (S. cerevisiae deletion strains, locus YDL185W, strain tfp1, stronger effect = lower value): 0.965 | normalized growth (S. cerevisiae deletion strains, locus YDL192W, strain arf1, stronger effect = lower value): 0.985 | normalized growth (S. cerevisiae deletion strains, locus YDR101C, strain arx1, stronger effect = lower value): 0.987 | normalized growth (S. cerevisiae deletion strains, locus YDR150W, strain NUM1, stronger effect = lower value): 0.982 | normalized growth (S. cerevisiae deletion strains, locus YDR162C, strain NBP2, stronger effect = lower value): 0.991 | normalized growth (S. cerevisiae deletion strains, locus YDR318W, strain mcm21, stronger effect = lower value): 1 | normalized growth (S. cerevisiae deletion strains, locus YDR388W, stronger effect = lower value): 0.991 | normalized growth (S. cerevisiae deletion strains, locus YDR502C, strain sam2, stronger effect = lower value): 0.993 | normalized growth (S. cerevisiae deletion strains, locus YEL061C, strain CIN8, stronger effect = lower value): 0.995 | normalized growth (S. cerevisiae deletion strains, locus YER110C, stronger effect = lower value): 0.959 | normalized growth (S. cerevisiae deletion strains, locus YER155C, strain BEM2, stronger effect = lower value): 1 | normalized growth (S. cerevisiae deletion strains, locus YER167W, strain BCK2, stronger effect = lower value): 1 | normalized growth (S. cerevisiae deletion strains, locus YGL078C, strain dbp3, stronger effect = lower value): 0.993 | normalized growth (S. cerevisiae deletion strains, locus YGL086W, strain mad1, stronger effect = lower value): 0.994 | normalized growth (S. cerevisiae deletion strains, locus YGL248W, strain PDE1, stronger effect = lower value): 1.01 | normalized growth [1]: 1.01 | normalized growth (S. cerevisiae deletion strains, locus YGR135W, strain pre9, stronger effect = lower value): 0.995 | normalized growth [2]: 1.01 | normalized growth (S. cerevisiae deletion strains, locus YGR252W, strain gcn5, stronger effect = lower value): 1.07 | normalized growth (S. cerevisiae deletion strains, locus YHR030C, strain SLT2, stronger effect = lower value): 1 | normalized growth (S. cerevisiae deletion strains, locus YHR079C, strain IRE1 (second series), stronger effect = lower value): 0.982 | normalized growth (S. cerevisiae deletion strains, locus YHR094C, strain hxt1, stronger effect = lower value): 0.985 | normalized growth (S. cerevisiae deletion strains, locus YHR129C, strain ARP1, stronger effect = lower value): 1 | normalized growth (S. cerevisiae deletion strains, locus YHR200W, strain rpn10, stronger effect = lower value): 0.985 | normalized growth (S. cerevisiae deletion strains, locus YIL066C, strain RNR3, stronger effect = lower value): 0.993 | normalized growth (S. cerevisiae deletion strains, locus YIL073C, strain SPO22, stronger effect = lower value): 0.97 | normalized growth (S. cerevisiae deletion strains, locus YIL125W, strain kgd1, stronger effect = lower value): 0.982 | normalized growth (S. cerevisiae deletion strains, locus YIR030C, strain dcg1, stronger effect = lower value): 0.971 | normalized growth (S. cerevisiae deletion strains, locus YJL095W, strain BCK1, stronger effect = lower value): 1.04 | normalized growth (S. cerevisiae deletion strains, locus YJL134W, strain LCB3, stronger effect = lower value): 0.987 | normalized growth (S. cerevisiae deletion strains, locus YJL168C, strain set2, stronger effect = lower value): 0.994 | normalized growth (S. cerevisiae deletion strains, locus YJL187C, strain SWE1 (second series), stronger effect = lower value): 1.01 | normalized growth (S. cerevisiae deletion strains, locus YJR043C, strain POL32, stronger effect = lower value): 1.01 | normalized growth [3]: 1.02 | normalized growth (S. cerevisiae deletion strains, locus YKL009W, strain mrt4, stronger effect = lower value): 0.963 | normalized growth (S. cerevisiae deletion strains, locus YKL068W, stronger effect = lower value): 0.982 | normalized growth (S. cerevisiae deletion strains, locus YKL085W, strain MDH1 (second series), stronger effect = lower value): 0.992 | normalized growth (S. cerevisiae deletion strains, locus YKL085W, strain MDH1, stronger effect = lower value): 0.992 | normalized growth (S. cerevisiae deletion strains, locus YKL190W, strain CNB1, stronger effect = lower value): 0.997 | normalized growth (S. cerevisiae deletion strains, locus YKR001C, strain vps1, stronger effect = lower value): 0.981 | normalized growth (S. cerevisiae deletion strains, locus YLR039C, strain RIC1, stronger effect = lower value): 1 | normalized growth (S. cerevisiae deletion strains, locus YLR058C, strain SHM2, stronger effect = lower value): 0.986 | normalized growth (S. cerevisiae deletion strains, locus YLR102C, strain apc9, stronger effect = lower value): 0.982 | normalized growth (S. cerevisiae deletion strains, locus YLR262C, strain YPT6, stronger effect = lower value): 0.997 | normalized growth (S. cerevisiae deletion strains, locus YLR268W, strain sec22, stronger effect = lower value): 1.09 | normalized growth (S. cerevisiae deletion strains, locus YLR330W, strain CHS5, stronger effect = lower value): 0.991 | normalized growth (S. cerevisiae deletion strains, locus YLR342W, strain FKS1 (second series), stronger effect = lower value): 1.02 | normalized growth (S. cerevisiae deletion strains, locus YLR371W, strain rom2, stronger effect = lower value): 0.929 | normalized growth (S. cerevisiae deletion strains, locus YLR418C, strain cdc73, stronger effect = lower value): 1.05 | normalized growth (S. cerevisiae deletion strains, locus YML016C, strain PPZ1, stronger effect = lower value): 0.981 | normalized growth (S. cerevisiae deletion strains, locus YML032C, strain rad52, stronger effect = lower value): 1.01 | normalized growth (S. cerevisiae deletion strains, locus YML124C, strain tub3, stronger effect = lower value): 0.976 | normalized growth (S. cerevisiae deletion strains, locus YMR078C, strain ctf18, stronger effect = lower value): 0.972 | normalized growth (S. cerevisiae deletion strains, locus YMR223W, strain ubp8, stronger effect = lower value): 0.995 | normalized growth (S. cerevisiae deletion strains, locus YMR263W, strain SAP30, stronger effect = lower value): 1.01 | normalized growth (S. cerevisiae deletion strains, locus YMR307W, strain GAS1, stronger effect = lower value): 1.1 | normalized growth (S. cerevisiae deletion strains, locus YNL067W, strain RPL9B, stronger effect = lower value): 1.04 | normalized growth (S. cerevisiae deletion strains, locus YNL128W, strain TEP1, stronger effect = lower value): 0.997 | normalized growth (S. cerevisiae deletion strains, locus YNL153C, strain GIM3, stronger effect = lower value): 1.01 | normalized growth (S. cerevisiae deletion strains, locus YNL233W, strain BNI4, stronger effect = lower value): 1.04 | normalized growth (S. cerevisiae deletion strains, locus YNL250W, strain rad50, stronger effect = lower value): 0.98 | normalized growth (S. cerevisiae deletion strains, locus YNL271C, strain bni1, stronger effect = lower value): 0.987 | normalized growth (S. cerevisiae deletion strains, locus YNL298W, strain CLA4, stronger effect = lower value): 0.962 | normalized growth (S. cerevisiae deletion strains, locus YNL307C, strain MCK1, stronger effect = lower value): 0.988 | normalized growth [4]: 0.995 | normalized growth (S. cerevisiae deletion strains, locus YNR052C, strain pop2, stronger effect = lower value): 0.989 | normalized growth (S. cerevisiae deletion strains, locus YOL006C, strain TOP1, stronger effect = lower value): 1.04 | normalized growth (S. cerevisiae deletion strains, locus YOL012C, strain htz1): 1.28 | normalized growth (S. cerevisiae deletion strains, locus YOL147C, strain pex11, stronger effect = lower value): 0.989 | normalized growth (S. cerevisiae deletion strains, locus YOR061W, strain CKA2, stronger effect = lower value): 0.975 | normalized growth (S. cerevisiae deletion strains, locus YOR136W, strain idh2, stronger effect = lower value): 0.988 | normalized growth (S. cerevisiae deletion strains, locus YOR144C, strain elg1, stronger effect = lower value): 0.968 | normalized growth (S. cerevisiae deletion strains, locus YOR184W, strain ser1, stronger effect = lower value): 0.98 | normalized growth (S. cerevisiae deletion strains, locus YOR316C, strain cot1, stronger effect = lower value): 0.978 | normalized growth (S. cerevisiae deletion strains, locus YPL055C, strain LGE1, stronger effect = lower value): 1.02 | normalized growth [5]: 0.999 | normalized growth (S. cerevisiae deletion strains, locus YPR119W, strain clb2, stronger effect = lower value): 0.987 | normalized growth (S. cerevisiae deletion strains, locus YPR141C, strain kar3, stronger effect = lower value): 0.963 | normalized growth (S. cerevisiae deletion strains, locus YPR163C, strain tif3, stronger effect = lower value): 0.986 | normalized growth (S. cerevisiae deletion strains, locus YPR167C, strain met16, stronger effect = lower value): 0.984 | normalized growth (S. cerevisiae deletion strains, strain wtn01, stronger effect = lower value): 1.01 | normalized growth (S. cerevisiae strains, strain wild type, stronger effect = lower value): 1.01

O=C(NC(Cc1ccccc1)C(=O)CCl)OCc1ccccc1 (stereo not drawn)
normalized growth (S. cerevisiae deletion strains, locus YAL040C, strain CLN3, stronger effect = lower value): 1.03 | normalized growth (S. cerevisiae deletion strains, locus YCL061C, strain MRC1 (second series), stronger effect = lower value): 0.979 | normalized growth (S. cerevisiae deletion strains, locus YDR363W, strain ESC2, stronger effect = lower value): 1.02 | normalized growth (S. cerevisiae deletion strains, locus YER002W, strain NOP16, stronger effect = lower value): 0.549 (active) | normalized growth [1]: 0.98 | normalized growth [2]: 0.28 (active) | normalized growth [3]: 0.913 | normalized growth (S. cerevisiae deletion strains, locus YNL175C, strain NOP13, stronger effect = lower value): 0.707 (active) | normalized growth (S. cerevisiae deletion strains, locus YNL197C, strain WHI3, stronger effect = lower value): 0.874 (active) | normalized growth (S. cerevisiae deletion strains, locus YNL224C, strain SQS1, stronger effect = lower value): 0.784 (active) | normalized growth [4]: 0.999 | normalized growth (S. cerevisiae deletion strains, locus YOR083W, strain WHI5 (second series), stronger effect = lower value): 0.687 (active) | normalized growth [5]: 0.992

Reference: PubChem BioAssay AID1159580 (chemical genetic matrix, 2015)
